From PubChem BioAssay (NCI)
The panel holds about 83,000 compounds, 20% with a hit somewhere; the sample as a whole holds those more often.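 Values shown are percent growth following 48 h exposure of cells in 96-well plates to a single concentration of compound; below 10 was considered active.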 Activity calls are given as the source filed them.

test system: HCT-15 colon; assay: NCI-60 one-dose screen, 48 h (100 = growth as untreated, 0 = no growth, -100 = all killed); conditions: 10 µM unless noted

**Q.** Which growth does the source give for `CN(C)c1ccc(-c2nc3ncc(Br)cc3o2)cc1` here?
**A.** 115% (inactive)

**Q.** `COc1ccc(-c2cc(-c3nnc(SCC(=O)Nc4ccc(C(C)=O)cc4)n3-c3ccccc3)c3ccccc3n2)cc1OC` was tested. Which growth did it give?
**A.** 102% (inactive)

**Q.** For `Nc1nc(NC2CC2)c2ncn(C3C=CC(CO)C3)c2n1` (centres undefined), which growth is on record?
**A.** 107% (inactive)

**Q.** How did the growth turn out when `C[C@]12CCC(=O)C=C1CC[C@H]1[C@@H]3C[C@@H](O)[C@](O)(C(=O)CO)[C@@]3(C)C[C@H](O)[C@@]12F` was run?
**A.** 102% (inactive)

**Q.** `NS(=O)(=O)c1cc2c(cc1Cl)NC=NS2(=O)=O` was tested. Which growth did it give?
**A.** 102% (inactive)

**Q.** `COc1cnc2c(c1)C(=O)c1c-2n(CCCn2ccnc2)c(=O)c2cc(F)ccc12` was tested. Which growth did it give?
**A.** -28.4% (active)

**Q.** How did the growth turn out when `NC(=O)c1cc(Br)cc(Br)c1NS(=O)(=O)c1ccccc1` was run?
**A.** 100% (inactive)

**Q.** With `CN(C)c1ccc(-n2nc3ccccc3n2)cc1` as the compound, how does the growth read?
**A.** 108% (inactive)

**Q.** For `CC1CN(C2CCCCC2)C(=O)NC1=O` (centres undefined), which growth is on record?
**A.** 104% (inactive)

**Q.** Which growth does the source give for `O=C1C=CC(=O)N1c1ccccc1N1C(=O)C=CC1=O` here?
**A.** 99.6% (inactive)

**Q.** Which growth does the source give for `Cc1n(Cc2ccc3ccccc3c2)c2ccccc2[n+]1Cc1ccc2ccccc2c1` here?
**A.** 15.7% (inactive)

**Q.** With `C[C@H]1O[C@@H](O[C@H]2[C@@H](O)C[C@H](O[C@H]3[C@@H](O)C[C@H](O[C@H]4CC[C@]5(C)C6C[C@@H](O)[C@]7(C)[C@@H](C8=CC(=O)OC8)CC[C@]7(O)C6CC[C@@H]5C4)O[C@@H]3C)O[C@@H]2C)C[C@H](O)[C@@H]1O` (some centres undefined) as the compound, how does the growth read?
**A.** -94.9% (active)

**Q.** How did the growth turn out when `O=C(CNc1ccc2c(c1)C(=O)c1ccccc1C2=O)Nc1ccc2c(c1)C(=O)c1ccccc1C2=O` was run?
**A.** -81.5% (active)

**Q.** How did the growth turn out when `Cc1sc2nc(N3CCCCC3)[nH]c(=O)c2c1C` was run?
**A.** 103% (inactive)

**Q.** For `NC(=NCCCCCCN=C(N)/N=C(\N)Nc1ccc(Cl)cc1)/N=C(\N)Nc1ccc(Cl)cc1`, which growth is on record?
**A.** 17.2% (inactive)

**Q.** How did the growth turn out when `COc1cc(NC(=O)NCc2ccco2)ccc1-c1ccc(NC(=O)NCc2ccco2)cc1OC` was run?
**A.** 48.7% (inactive)

**Q.** How did the growth turn out when `CSc1nc(Nc2ccc(S(=O)(=O)Nc3ccon3)cc2)c(C#N)c(-c2ccc(Cl)cc2)n1` was run?
**A.** 87.9% (inactive)

**Q.** `COP(=O)(OC)C(c1ccc(O)cc1)(c1ccc(O)cc1)c1ccc(O)cc1` was tested. Which growth did it give?
**A.** 102% (inactive)

**Q.** How did the growth turn out when `C=C1CCC2C(C)(COC(=O)CC)C(OC(=O)CC)CCC2(C)C1C/C=C1/C(=O)OCC1OC(=O)CC` (centres undefined) was run?
**A.** 0.0652% (active)

**Q.** Which growth does the source give for `Cc1cnc2nc(-c3ccc(N(C)C)cc3)cn2c1` here?
**A.** 107% (inactive)

**Q.** For `Cc1ccc2nc3c(n2c1)C(=O)C(=O)c1ccccc1-3`, which growth is on record?
**A.** -70.1% (active)

**Q.** With `CC(C)=CCCC(C)c1ccc(C)c2c1OCN(CC1CCNCC1)C2` (centres undefined) as the compound, how does the growth read?
**A.** 39.8% (inactive)

**Q.** For `CCOc1cc(/C=C/C(=O)C(C(=O)/C=C/c2ccc(OC(=O)CNc3nc4ccccc4[nH]3)c(OCC)c2)C(=O)CNc2nc3ccccc3[nH]2)ccc1OC(=O)CNc1nc2ccccc2[nH]1`, which growth is on record?
**A.** -41% (active)

**Q.** How did the growth turn out when `COc1ccc(C(=O)/C=C/c2cccc(Nc3ccnc4cc(Cl)ccc34)c2)cc1` was run?
**A.** 30.6% (inactive)

test system: HT29 colon; assay: as above; conditions: 10 µM unless noted

**Q.** Which growth does the source give for `COc1cc(C2CC(C3C(=O)N(C)C(=O)N(C)C3=O)=NN2C=O)cc(OC)c1OC` (centres undefined) here?
**A.** 76.2% (inactive)

**Q.** For `C=C1CCC2C3(C)COC(c4ccccc4)OC3CCC2(C)C1C/C=C1/C(=O)OCC1OC(C)=O` (centres undefined), which growth is on record?
**A.** 65.7% (inactive)

**Q.** Which growth does the source give for `Clc1ccc(C2=NN(c3ccc(Cl)cc3)C(c3cccc(Nc4ccnc5cc(Cl)ccc45)c3)C2)cc1` (centres undefined) here?
**A.** 77.9% (inactive)

**Q.** `CC(=O)N1N=C(c2ccc(Nc3nc(NCCO)nc(NCCO)n3)cc2)CC1c1ccc(Cl)cc1` (centres undefined) was tested. Which growth did it give?
**A.** 86.8% (inactive)

**Q.** With `O=C(c1ccccc1)c1ccc(Oc2ccc([N+](=O)[O-])cc2[N+](=O)[O-])cc1` as the compound, how does the growth read?
**A.** 2.81% (active)

**Q.** How did the growth turn out when `O=C(C(=O)N1CCOCC1)c1cn(CCCn2cc(C(=O)C(=O)N3CCOCC3)c3ccccc32)c2ccccc12` was run?
**A.** 99.7% (inactive)

**Q.** Which growth does the source give for `CC(C)CC1NC(=O)C(CCCN)NC(=O)C(C(C)C)NC(=O)C2CCCN2C(=O)C(Cc2ccccc2)NC(=O)C(CC(C)C)NC(=O)C(CCCN)NC(=O)C(C(C)C)NC(=O)C2CCCN2C(=O)C(Cc2ccccc2)NC1=O` (centres undefined) here?
**A.** -51.7% (active)

**Q.** With `Cc1csc(C#Cc2cncc(O)c2)n1` as the compound, how does the growth read?
**A.** 110% (inactive)

**Q.** `COc1cc(/C=C/C(=O)C(C(=O)/C=C/c2ccc(OC(=O)CCNC34CC5CC(CC(C5)C3)C4)c(OC)c2)C(=O)CCNC23CC4CC(CC(C4)C2)C3)ccc1OC(=O)CCNC12CC3CC(CC(C3)C1)C2` (centres undefined) was tested. Which growth did it give?
**A.** -71.6% (active)

**Q.** How did the growth turn out when `C/C=C(/C(=C/C)c1ccc(O)cc1)c1ccc(O)cc1` was run?
**A.** 38.6% (inactive)

**Q.** `COc1cc(/C=C/C(=O)CC(=O)/C=C/c2ccc(OC(=O)CCNC34CC5CC(CC(C5)C3)C4)c(OC)c2)ccc1OC(=O)CCNC12CC3CC(CC(C3)C1)C2` was tested. Which growth did it give?
**A.** -70.6% (active)

**Q.** With `Oc1c(Cl)cc(Cl)c(Cl)c1Cc1c(O)c(Cl)cc(Cl)c1Cl` as the compound, how does the growth read?
**A.** 13.1% (inactive)

**Q.** How did the growth turn out when `COc1cc(C2CC(c3ccc(C)cc3)=NN2C=O)ccc1OCCN(C)C` (centres undefined) was run?
**A.** 84.2% (inactive)

**Q.** For `NS(=O)(=O)c1cc(C2(O)NC(=O)c3ccccc32)ccc1Cl` (centres undefined), which growth is on record?
**A.** 98.4% (inactive)

**Q.** With `CCn1cnc(C[C@H](NC(=O)[C@H](CCCCNC(=O)Nc2cc(C(F)(F)F)cc(C(F)(F)F)c2)NC(=O)Nc2cc(C(F)(F)F)cc(C(F)(F)F)c2)C(=O)OC)c1` as the compound, how does the growth read?
**A.** -99.4% [100 µM] (active)

**Q.** `CS(=O)(=O)N1CCN(Cc2cc3nc(-c4cccc5[nH]ncc45)nc(N4CCOCC4)c3s2)CC1` (tested in a mixture with another compound) was tested. Which growth did it give?
**A.** 9.57% (active)

**Q.** With `CN(C)c1ccc(-c2nc3ncc(Br)cc3o2)cc1` as the compound, how does the growth read?
**A.** 110% (inactive)

**Q.** With `COc1ccc(-c2cc(-c3nnc(SCC(=O)Nc4ccc(C(C)=O)cc4)n3-c3ccccc3)c3ccccc3n2)cc1OC` as the compound, how does the growth read?
**A.** 94.7% (inactive)

**Q.** How did the growth turn out when `Nc1nc(NC2CC2)c2ncn(C3C=CC(CO)C3)c2n1` (centres undefined) was run?
**A.** 101% (inactive)

**Q.** For `C[C@]12CCC(=O)C=C1CC[C@H]1[C@@H]3C[C@@H](O)[C@](O)(C(=O)CO)[C@@]3(C)C[C@H](O)[C@@]12F`, which growth is on record?
**A.** 103% (inactive)

**Q.** With `NS(=O)(=O)c1cc2c(cc1Cl)NC=NS2(=O)=O` as the compound, how does the growth read?
**A.** 94.7% (inactive)

**Q.** With `COc1cnc2c(c1)C(=O)c1c-2n(CCCn2ccnc2)c(=O)c2cc(F)ccc12` as the compound, how does the growth read?
**A.** -16.2% (active)

**Q.** For `NC(=O)c1cc(Br)cc(Br)c1NS(=O)(=O)c1ccccc1`, which growth is on record?
**A.** 110% (inactive)

**Q.** Which growth does the source give for `CN(C)c1ccc(-n2nc3ccccc3n2)cc1` here?
**A.** 111% (inactive)

**Q.** With `CC1CN(C2CCCCC2)C(=O)NC1=O` (centres undefined) as the compound, how does the growth read?
**A.** 105% (inactive)

**Q.** With `O=C1C=CC(=O)N1c1ccccc1N1C(=O)C=CC1=O` as the compound, how does the growth read?
**A.** 99.2% (inactive)

**Q.** Which growth does the source give for `Cc1n(Cc2ccc3ccccc3c2)c2ccccc2[n+]1Cc1ccc2ccccc2c1` here?
**A.** -53.3% (active)

**Q.** With `C[C@H]1O[C@@H](O[C@H]2[C@@H](O)C[C@H](O[C@H]3[C@@H](O)C[C@H](O[C@H]4CC[C@]5(C)C6C[C@@H](O)[C@]7(C)[C@@H](C8=CC(=O)OC8)CC[C@]7(O)C6CC[C@@H]5C4)O[C@@H]3C)O[C@@H]2C)C[C@H](O)[C@@H]1O` (some centres undefined) as the compound, how does the growth read?
**A.** -84.5% (active)

**Q.** For `O=C(CNc1ccc2c(c1)C(=O)c1ccccc1C2=O)Nc1ccc2c(c1)C(=O)c1ccccc1C2=O`, which growth is on record?
**A.** -54.5% (active)

**Q.** How did the growth turn out when `Cc1sc2nc(N3CCCCC3)[nH]c(=O)c2c1C` was run?
**A.** 88.6% (inactive)

**Q.** Which growth does the source give for `NC(=NCCCCCCN=C(N)/N=C(\N)Nc1ccc(Cl)cc1)/N=C(\N)Nc1ccc(Cl)cc1` here?
**A.** 7.91% (active)

**Q.** For `COc1cc(NC(=O)NCc2ccco2)ccc1-c1ccc(NC(=O)NCc2ccco2)cc1OC`, which growth is on record?
**A.** 33.7% (inactive)

**Q.** `CSc1nc(Nc2ccc(S(=O)(=O)Nc3ccon3)cc2)c(C#N)c(-c2ccc(Cl)cc2)n1` was tested. Which growth did it give?
**A.** 101% (inactive)

**Q.** `COP(=O)(OC)C(c1ccc(O)cc1)(c1ccc(O)cc1)c1ccc(O)cc1` was tested. Which growth did it give?
**A.** 110% (inactive)

**Q.** With `C=C1CCC2C(C)(COC(=O)CC)C(OC(=O)CC)CCC2(C)C1C/C=C1/C(=O)OCC1OC(=O)CC` (centres undefined) as the compound, how does the growth read?
**A.** -73.2% (active)

**Q.** `Cc1cnc2nc(-c3ccc(N(C)C)cc3)cn2c1` was tested. Which growth did it give?
**A.** 112% (inactive)

**Q.** With `Cc1ccc2nc3c(n2c1)C(=O)C(=O)c1ccccc1-3` as the compound, how does the growth read?
**A.** -39.1% (active)

**Q.** Which growth does the source give for `CC(C)=CCCC(C)c1ccc(C)c2c1OCN(CC1CCNCC1)C2` (centres undefined) here?
**A.** -68.5% (active)

**Q.** Which growth does the source give for `CCOc1cc(/C=C/C(=O)C(C(=O)/C=C/c2ccc(OC(=O)CNc3nc4ccccc4[nH]3)c(OCC)c2)C(=O)CNc2nc3ccccc3[nH]2)ccc1OC(=O)CNc1nc2ccccc2[nH]1` here?
**A.** -100% (active)

**Q.** `COc1ccc(C(=O)/C=C/c2cccc(Nc3ccnc4cc(Cl)ccc34)c2)cc1` was tested. Which growth did it give?
**A.** 1.05% (active)
